In the library only some 3.8% were active in any assay of this set; here they are far more common.
TIM10 inh = growth inhibitors of isogenic TIM10 control yeast, primary screen, counter-screen for tim10-1 yeast inhibitor project, luminescence, uHTS. inhibition, % at 10 µM. S. cerevisiae TIM10 strain growth, BacTiter-Glo luminescence, 24 h. AID 463195, 2010. actives 1.4% (n = 330,000);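 active means inhibition of 40% or more at the single tested concentration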;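 further: wild-type TIM10 isogenic control strain grown at permissive 25 °C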
NLRP3 yeast inh = NALP3 inflammasome inhibitors in reconstituted yeast, primary screen, luminescence, uHTS; inhibition, % at 10 µM; actives 0.39% (n = 330,000); AID 2825, 2010; Yeast reconstituted NLRP3/ASC/caspase-1, beta-gal luminescence, 24 h;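 active means inhibition of 50% or more; inactive means inhibition below 50%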;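 further: plate controls were induced DMSO wells for no effect and uninduced yeast grown without galactose for full effect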
tim23-1 inh = growth inhibitors of tim23-1 mutant yeast, primary screen, luminescence, uHTS; actives 1.3% (n = 330,000); AID 463212, 2010; S. cerevisiae tim23-1 growth, BacTiter-Glo luminescence, 24 h; inhibition, % at 20 µM;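 active means growth inhibition of the mutant yeast at or above 50%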;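 further: temperature-sensitive mutant grown at 25 °C; plate controls were DMSO-treated mutant yeast for no effect and medium wells lacking yeast for full effect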
Yeast superoxide = reduction of superoxide in aged yeast, primary screen, HTS; AID 2690, 2010; superoxide response (% of plate mean), % at 10 µM; S. cerevisiae aged cells, superoxide DHE fluorescence; active compounds read low; actives 0.18% (n = 330,000);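 active means superoxide response under a set limit, about three screen SD below normal, cut at about 65% in these data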;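 further: yeast aged for seven days with compound at 30 °C before DHE staining; 100% = average MFI of all compound-treated wells on the plate with controls excluded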
tim10-1 inh = growth inhibitors of tim10-1 mutant yeast, primary screen, luminescence, uHTS. actives 2.2% (n = 330,000). AID 463190, 2010. S. cerevisiae tim10-1 ts strain growth, BacTiter-Glo, 24 h. inhibition, % at 20 µM;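 active means inhibition of at least 40%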;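 further: mutant grown at 25 °C; 0% = DMSO wells with yeast and 100% = wells holding no yeast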
tim23-1 confirm = tim23-1 mutant yeast growth inhibitors, confirmation, luminescence, single concentration. shares compounds with tim23-1 inh. S. cerevisiae tim23-1 growth, BacTiter-Glo luminescence, 24 h. inhibition, % at 20 µM. actives 83% (n = 4,400);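 active means inhibition above about 39% in either of two replicate wells at 20 µM, limit read from the data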;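 further: temperature-sensitive tim23-1 mutant grown at 25 °C; 0% = DMSO wells with yeast and 100% = medium wells without yeast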
Active calls of the source: *.

`COC(=O)c1ccc(Cn2cc(Cl)cn2)o1` gave TIM10 inh -3, NLRP3 yeast inh 11, tim23-1 inh -5, Yeast superoxide 108 and tim10-1 inh -8.
Cc1cc(C)c2c(n1)sc1c(N3CCCCC3)ncnc12 was read as TIM10 inh 15, NLRP3 yeast inh 17, tim23-1 inh 31, Yeast superoxide 100 and tim10-1 inh 20.
O=C(CCSc1ccc(Cl)cc1)NC12CC3CC(CC(C3)C1)C2 was read as TIM10 inh 40, NLRP3 yeast inh -11, tim23-1 inh 52*, Yeast superoxide 106, tim10-1 inh 38 and tim23-1 confirm 46*.
`COc1ccccc1NC(=O)c1ccc(NC(=O)C2CC2C)cc1` (stereo unspecified) gave TIM10 inh 34, NLRP3 yeast inh 6, tim23-1 inh 52*, Yeast superoxide 127, tim10-1 inh 31 and tim23-1 confirm 48*.
Screening CCN(CC)c1ccc(C(=O)Nc2cccc(F)c2)cc1 returned TIM10 inh 19, NLRP3 yeast inh 47, tim23-1 inh 65*, Yeast superoxide 88, tim10-1 inh 21 and tim23-1 confirm 73*.
Screening O=C(/C=C/c1ccccc1)CC(=O)c1ccccc1O returned TIM10 inh 15, NLRP3 yeast inh 5, tim23-1 inh 22, Yeast superoxide 103 and tim10-1 inh 3.
For CCCCn1c(N)c(N(CCC(C)C)C(=O)c2ccc3c(c2)OCO3)c(=O)[nH]c1=O the results were TIM10 inh 9, NLRP3 yeast inh 10, tim23-1 inh 62*, Yeast superoxide 118, tim10-1 inh 23 and tim23-1 confirm 58*.
For COc1ccc(C)cc1NC(=O)CSc1nnc(-c2ccc(OC)c(OC)c2)n1N the results were TIM10 inh -1, NLRP3 yeast inh -12, tim23-1 inh 12, Yeast superoxide 111 and tim10-1 inh 9.
`COc1ccc(C2=NNC(c3cccs3)=Nc3ccc(OC)cc32)cc1` gave TIM10 inh 37, NLRP3 yeast inh 8, tim23-1 inh 60*, Yeast superoxide 90, tim10-1 inh 25 and tim23-1 confirm 61*.
CC(=O)Nc1ccc2c(c1)NC(=O)CC2 was read as TIM10 inh -4, NLRP3 yeast inh -1, tim23-1 inh 14, Yeast superoxide 112 and tim10-1 inh 2.
CCCCC(=O)N/N=C/c1ccc(-c2ccc([N+](=O)[O-])cc2)o1 was read as TIM10 inh -2, NLRP3 yeast inh 11, tim23-1 inh 23, Yeast superoxide 93 and tim10-1 inh 25.
Screening Oc1ccccc1/C=N/NC(=S)NC1CC2C=CC1C2 (stereo unspecified) returned TIM10 inh 40, NLRP3 yeast inh -9, tim23-1 inh 69*, Yeast superoxide 85, tim10-1 inh 18 and tim23-1 confirm 46*.
COc1cc(/C=C2\OC(=O)c3c(OC)cccc32)ccc1O was read as TIM10 inh 28, NLRP3 yeast inh 31, tim23-1 inh 53*, Yeast superoxide 148, tim10-1 inh 35 and tim23-1 confirm 48*.
CCS(=O)(=O)c1cc([N+](=O)[O-])c(Sc2ccccc2NC(C)=O)s1 was read as TIM10 inh 7, NLRP3 yeast inh -27, tim23-1 inh 7, Yeast superoxide 115 and tim10-1 inh 11.
O=C(N/N=C/c1cc(Br)cc(Br)c1O)c1cccc(N2CCCC2=O)c1 was read as TIM10 inh -5, NLRP3 yeast inh 42, tim23-1 inh 51*, Yeast superoxide 104, tim10-1 inh -7 and tim23-1 confirm 56*.
Cc1nc(NC(=O)COC(=O)C2CC2C)c(Cl)cc1Cl (stereo unspecified) was read as TIM10 inh 5, NLRP3 yeast inh 3, tim23-1 inh 1, Yeast superoxide 95 and tim10-1 inh 0.
`COC(=O)C1=C(NC(=O)c2ccc(Br)cc2)CCS1` gave TIM10 inh -11, NLRP3 yeast inh 11, tim23-1 inh -4, Yeast superoxide 100 and tim10-1 inh 3.
For CN(C)c1ccc(S(=O)(=O)N(C)C)cc1NC(=O)Cc1cccc2ccccc12 the results were TIM10 inh -7, NLRP3 yeast inh 23, tim23-1 inh 24, Yeast superoxide 104 and tim10-1 inh 30.
`O=c1c2c(n3cnnc3n1C1CCCCC1)-c1ccccc1CC21CCCCC1` gave TIM10 inh 30, NLRP3 yeast inh -15, tim23-1 inh 54*, Yeast superoxide 94, tim10-1 inh 31 and tim23-1 confirm 15.
Screening O=C(O)C1=C[C@H](c2coc3ccccc3c2=O)C[C@H](OCc2ccc(CO)cc2)O1 returned TIM10 inh 15, NLRP3 yeast inh 9, tim23-1 inh 5 and tim10-1 inh 4.
Cc1nn(-c2ccccc2)c(N2CCCC2)c1/C=N/NC(=S)Nc1cc(C(F)(F)F)ccc1Cl was read as TIM10 inh -3, NLRP3 yeast inh 0, tim23-1 inh 14, Yeast superoxide 102 and tim10-1 inh 31.
Screening CCOC(=O)Cc1csc(NC(=O)c2ccncc2)n1 returned TIM10 inh 5, NLRP3 yeast inh 20, tim23-1 inh 12, Yeast superoxide 113 and tim10-1 inh -11.
`CC1CC(C)CN(C(=O)c2ccc3c(c2NCCO)C(=O)c2ccccc2C3=O)C1` (stereo unspecified) gave TIM10 inh 34, NLRP3 yeast inh 4, tim23-1 inh 51*, Yeast superoxide 142, tim10-1 inh 39 and tim23-1 confirm 53*.
For COC(=O)c1c(C)c(OC(=O)c2c(C)cc(O)c(C=O)c2O)cc(C)c1O the results were TIM10 inh -17, NLRP3 yeast inh 12, tim23-1 inh 0, Yeast superoxide 107 and tim10-1 inh -1.
Screening CC(C)Cn1c(-c2ccco2)nc2c(c(=O)c3ccccc3n2C)c1=O returned TIM10 inh 25, NLRP3 yeast inh 19, tim23-1 inh 50*, Yeast superoxide 87, tim10-1 inh 34 and tim23-1 confirm 35.
For CCC(=O)c1ccc(OCC(=O)Nc2ccc(S(=O)(=O)Nc3cc(C)nc(C)n3)cc2)cc1 the results were TIM10 inh -11, NLRP3 yeast inh 12, tim23-1 inh 3, Yeast superoxide 88 and tim10-1 inh -3.
O=C(c1ccc(Cl)cc1)C1CCN(C(=O)c2ccc(F)cc2)CC1 was read as TIM10 inh -8, NLRP3 yeast inh 4, tim23-1 inh 25, Yeast superoxide 109 and tim10-1 inh 5.
`Oc1c(Cl)cc(Cl)cc1CNc1nccs1` gave TIM10 inh 9, NLRP3 yeast inh 21, tim23-1 inh 51*, Yeast superoxide 113, tim10-1 inh -19 and tim23-1 confirm 52*.
`Cc1nn(-c2ccccc2)c(OC(=O)c2cccs2)c1S(=O)(=O)c1ccccc1` gave TIM10 inh 31, NLRP3 yeast inh 3, tim23-1 inh 58*, Yeast superoxide 90, tim10-1 inh 29 and tim23-1 confirm 51*.

Screening data as filed in PubChem.
